Anthrax LF inh2: blocks Bacillus anthracis lethal factor protease; P15917; multiplex microsphere protease cleavage assay, LF; inhibition, % at 10 µM; 360,000 tested, 0.12% active; AID 588501; note: plate controls were buffer without enzyme for full effect and enzyme alone for no effect
Target sequence (P15917 whole entry, looked up): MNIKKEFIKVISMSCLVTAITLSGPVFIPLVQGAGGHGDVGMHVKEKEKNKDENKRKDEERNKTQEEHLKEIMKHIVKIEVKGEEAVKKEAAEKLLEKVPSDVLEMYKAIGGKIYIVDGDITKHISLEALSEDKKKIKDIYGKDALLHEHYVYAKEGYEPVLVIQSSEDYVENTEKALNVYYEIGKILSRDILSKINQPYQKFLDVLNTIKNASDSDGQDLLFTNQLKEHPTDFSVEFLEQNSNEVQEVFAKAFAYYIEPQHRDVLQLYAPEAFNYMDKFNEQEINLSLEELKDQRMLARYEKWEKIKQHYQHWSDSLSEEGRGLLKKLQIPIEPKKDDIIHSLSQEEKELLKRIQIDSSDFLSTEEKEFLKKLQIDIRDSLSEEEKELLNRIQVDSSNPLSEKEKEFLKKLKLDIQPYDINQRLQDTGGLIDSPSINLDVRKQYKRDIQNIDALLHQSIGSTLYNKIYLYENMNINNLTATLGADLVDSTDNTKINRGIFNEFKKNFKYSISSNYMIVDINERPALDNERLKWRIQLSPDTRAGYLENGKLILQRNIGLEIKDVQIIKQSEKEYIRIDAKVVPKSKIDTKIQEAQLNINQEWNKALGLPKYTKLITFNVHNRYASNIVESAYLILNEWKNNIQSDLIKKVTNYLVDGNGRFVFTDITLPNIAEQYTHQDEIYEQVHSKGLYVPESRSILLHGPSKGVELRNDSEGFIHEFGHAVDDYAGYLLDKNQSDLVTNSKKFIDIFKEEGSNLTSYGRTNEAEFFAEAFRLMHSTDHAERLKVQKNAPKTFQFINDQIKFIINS
CCHFV vOTU inh: CCHFV vOTU protease inhibition; Pep-AMC fluorescence; inhibition, % at 11.5 µM; 370,000 tested, 0.55% active; in the data active = inhibition above about 30%; note: 0% = vehicle wells with enzyme and 100% = no enzyme wells
3CLpro inhibitor: SARS-CoV 3CLpro protease inhibition; P0C6X7; 290,000 tested, 0.14% active; inhibition, % at 6 µM; AID 1706; recombinant SARS-CoV 3CLpro, quenched FRET peptide cleavage; in the data active = inhibition above about 12%
BoNT-F LC inh: inhibitors of Botulinum neurotoxin F light chain protease; Multiplex microsphere protease cleavage assay, flow cytometry; inhibition, % at 10 µM; 360,000 tested, 0.22% active; AID 588497; in the data active = inhibition above about 35%, passing the limit was not always enough; inconclusive = no clear call, values can overlap the other calls; note: plate controls were buffer without enzyme for full effect and enzyme alone for no effect
BoNT-A LC inh2: inhibitors of Botulinum neurotoxin A light chain protease | inhibition, % at 10 µM | 360,000 tested, 0.17% active | multiplex microsphere protease substrate cleavage, flow cytometry; note: plate controls were buffer without enzyme for full effect and enzyme alone for no effect
Bead autofluor: counter-screen for toxin protease inhibitors: compound fluorescence; AID 624483; compound autofluorescence counterscreen, microsphere flow cytometry; stronger effect = higher value; 360,000 tested, 3.1% active; fluorescence intensity (concentration not given with the values); in the data active = fluorescence intensity above about 16000; inconclusive = no clear call, values can overlap the other calls
Numbers without * were called inactive; ? = inconclusive; nt = not tested or not shown. Only some compounds are listed: those with a hit (about 3.9% of all), similar ones and a draw of the others. Cut-off read from the data, not from the text of the source, unless noted: active = inhibition above about 30%; inconclusive = no clear call, values can overlap the other calls; inactive = below that.

SMILES	Anthrax LF inh2	CCHFV vOTU inh	3CLpro inhibitor	BoNT-F LC inh	BoNT-A LC inh2	Bead autofluor
S=C(Nc1ccc(Br)cc1)N1CCN(c2ccccn2)CC1	2.7	-10.7	3.9	?	-5.2	4682
O=C(CSc1nnc2ccccn12)N1CCc2ccccc21	-6.5	-2.1	3.9	-0.8	1.0	4926
CCOC(=O)CCc1c(C)nc2c(c(C)nn2-c2ccccc2)c1C	9.4	-6.6	-1.6	3.9	1.0	4196
Cc1ccc(-c2nn3c(C)nnc3s2)cc1NC(=O)c1ccc(-c2ccc(Cl)cc2Cl)o1	1.6	-14.7	1.0	2.2	?	16181*
O=C(CS(=O)c1ccc(F)cc1)Nc1ccccc1Cl (stereo not given)	-1.2	-5.6	-1.3	-2.3	-1.4	4183
C=CCN=C1NC(CCc2ccccc2)C(C(=O)OC)=C(C)N1Cc1ccccc1C(F)(F)F (stereo not given)	nt	21.0	nt	nt	nt	nt
CCc1nc(N2CCCCC2C)c2oc3ccccc3c2n1 (stereo not given)	0.9	9.2	0.1	-0.9	0.6	19411*
COc1ccc(OC)c(/C=N/NC(=S)NCCc2ccccc2)c1	0.8	-9.3	2.5	8.2	-1.3	3823
O=C(Nc1ccc(Cl)cc1)N1CCN(c2ccc3nnc(-c4ccc(F)cc4)n3n2)CC1	-4.7	-0.6	-1.8	-8.0	-2.9	17296*
CCC(Sc1nc2ccccc2s1)C(=O)Nc1nnc(C)s1 (stereo not given)	-1.6	1.3	0.9	-2.4	-1.2	22870*
Cc1ccc([N+](=O)[O-])cc1NC(=S)NC(=O)CC(C)(C)C	0.8	-4.9	7.1	1.2	1.5	19100*
CC1(C)CC(=O)C(C2=NC3(CCCCCC3)Cc3ccccc32)=C(O)C1	-4.2	13.5	3.9	-4.9	-1.0	6013
Cc1ccc(CNC(=O)C2CCCN2C(=O)Nc2ccc(C)cc2)cc1 (stereo not given)	2.0	9.1	3.0	7.9	-2.2	3392
Cc1cc(=O)oc2c(CN3CCCCC3)c(O)c(Cl)cc12	-5.0	-212.7	-4.8	-2.6	0.2	2952
Fc1ccccc1CSc1nnc(-c2cccnc2)o1	-0.3	5.4	-1.2	4.4	-0.4	6879
NC(c1ccccc1)c1csc(Nc2ccc(S(N)(=O)=O)cc2)n1 (stereo not given)	-9.1	4.0	nt	-5.1	0.0	3556
O=C(CN1C(=O)CCSc2ccccc21)Nc1cccc(Cl)c1F	nt	-4.5	nt	nt	nt	nt
CC(=O)c1cccc(NC(=O)NCc2cccnc2)c1	-1.0	nt	6.3	-0.4	-0.3	20530*
O=C(Cc1nc(-c2ccc([N+](=O)[O-])cc2)cs1)Nc1ccccc1	-5.4	29.1	1.1	0.9	2.5	21221*
CCOc1ccc(NC(=O)CN(c2ccc(OC)c(OC)c2)S(=O)(=O)c2ccc(C)cc2)cc1	3.4	7.7	1.7	?	-6.3	4081
CCOC(=O)C1=C(C)C(c2ccccc2)NC(=S)N1 (stereo not given)	-1.3	20.6	3.9	1.3	2.8	18384*
COc1ccccc1N1CCN(c2cc(=O)n(-c3ccc(Br)cc3)c(=O)[nH]2)CC1	-2.1	3.3	5.0	9.6	5.8	21225*
O=C1C2C3C=CC(C3)C2C(=O)N1c1ccccc1 (stereo not given)	-2.5	3.3	3.9	-2.8	?	22433*
CCOc1ccccc1OCC(=O)Nc1ccc(S(=O)(=O)Nc2nc(C)cc(C)n2)cc1	-1.8	2.2	5.0	-2.6	-1.5	20817*
Cc1cc(/C=C(\C#N)C(=O)Nc2ccccc2)c(C)n1-c1cccnc1	-1.1	-31.2	-5.7	-4.6	-1.1	2060
SMILES	Anthrax LF inh2	CCHFV vOTU inh	3CLpro inhibitor	BoNT-F LC inh	BoNT-A LC inh2	Bead autofluor
O=C(Nc1ccon1)c1cc2c(s1)CCCCCC2	-0.8	-14.1	2.0	-3.9	?	16721*
COc1ccc(/C=N/OC/C(O)=C(\C#N)c2nc3ccccc3[nH]2)cc1	0.4	-3.0	4.2	0.7	3.6	22111*
Cc1ccc(-n2c(SCC(=O)Nc3cccc4ccccc34)nnc2-c2cnccn2)cc1	nt	1.7	nt	nt	nt	nt
O=C(C1CCN(c2ncnc3c2sc2cccc(F)c23)CC1)N1CCN(Cc2ccc(F)cc2)CC1	nt	6.0	nt	nt	nt	nt
Cn1cccc1Cc1nnc(SCC(=O)NCc2ccccc2Cl)n1-c1ccc(F)cc1	-0.2	-6.7	4.2	-3.6	-0.9	4738
CCc1cc2c(=O)c(-c3nc4ccccc4n3C)c(C)oc2c(CN2CCN(C)CC2)c1O	nt	nt	3.4	nt	nt	nt
Cc1ccc(Cl)cc1NC(=O)C1CCCN1S(=O)(=O)c1ccc(-c2ccc(=O)[nH]n2)s1 (stereo not given)	1.6	-8.7	6.2	0.6	2.6	5362
O=c1[nH]nc(N/N=C/c2ccccc2OC(F)F)c(=O)[nH]1	-4.5	0.6	0.5	-4.9	0.8	4397
COc1ccc(NC(=O)N2CCN(S(C)(=O)=O)CC2)cc1OC	-1.1	-8.2	1.5	-2.1	-1.2	22966*
O=C(O)CN1C(=O)c2ccc(Oc3ccc4c(c3)C(=O)N(CC(=O)O)C4=O)cc2C1=O	-4.9	-0.9	3.4	-3.0	1.1	5860
CCCCCCN1C=CC(=C/C=C(\C#N)C(=O)OCC)C=C1	0.0	9.0	-3.1	-16.4	-10.3	24837*
CCCCOc1ccc(C(=O)NC2CCCCN(CC)C2=O)cc1 (stereo not given)	nt	-2.1	nt	nt	nt	nt
C/C(CCc1ccc2c(c1)OCO2)=N\N=C1\NC(=O)CC(C(=O)Nc2ccc(Cl)cc2)S1 (stereo not given)	-1.5	-20.4	2.2	-3.9	-2.9	21037*
O=C(C[C@@H]1C[C@@H]2c3cc(NC(=O)C4CCC4)ccc3O[C@@H]2[C@@H](CO)O1)NCc1ccc(Cl)cc1	-0.9	6.4	nt	-7.4	-0.3	3087
CCOC(=O)c1oc2nc(CC(C)C)c3c(c2c1N)CCC3	-2.6	-63.8	-3.0	1.6	-0.6	20183*
CN(N=Cc1ccc([N+](=O)[O-])cc1)c1ccccn1	-8.0	12.5	nt	-2.0	-0.3	4035
Cc1cc(=O)[nH]c2c(C)c(N)ccc12	0.2	-210.8	-3.6	-1.9	0.9	23024*
O=C1NC(c2ccc(Br)cc2)Nc2sc3c(c21)CCC3 (stereo not given)	-3.9	-0.6	-3.4	1.8	1.0	22598*
COc1ccc(S(=O)(=O)NCCC(C)C)cc1C	-1.2	2.6	3.6	-0.4	0.8	23019*
COc1ccccc1NC(=O)COC(=O)c1ccc2c(c1)OCCO2	3.8	-3.0	nt	0.6	0.0	3348
CC(=NCCCN1CCOCC1)c1c(O)n(Cc2ccccc2)c(=O)[nH]c1=O	4.0	-1.0	1.1	-3.5	0.5	4272
CCOC(=O)C1CCN(C(=O)C(=O)c2cn(CC(=O)N3CCCCCC3)c3ccccc23)CC1	30.7*	1.1	-0.6	16.6	44.2*	8139
CCCCCC(=O)NC1CCCCN(Cc2ccc(C)cc2)C1=O (stereo not given)	nt	1.9	nt	nt	nt	nt
Cc1ccc2sc3ccc(NC(=O)c4ccccc4Cl)cc3c(=O)c2c1	11.3	-5.6	0.2	4.0	8.0	22506*
CC(C)[N+]1=C2C=CC=CC=C2SC12C([N+](=O)[O-])=CC(=[N+]([O-])[O-])C=C2[N+](=O)[O-] (stereo not given)	-11.6	21.8	0.2	?	40.9*	2794
CC1(C(=O)Nc2c(F)c(F)c(F)c(F)c2F)CC1(Br)Br (stereo not given)	31.1*	-4.7	3.9	?	1.6	4037
Cc1cc(/C=N/NC(N)=S)c(C)n1-c1ccc(Br)cc1	1.3	18.2	-3.2	-2.4	-0.7	3862

Compound activity deposited in PubChem by several laboratories.
